# Test results reported in PubChem BioAssay (NCI).
# About 83,000 compounds went through this panel and 20% of them were active in at least one assay; those are over-represented in the sample as a whole.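 Step 1: grow cells in 96-well plates. Step 2: add test compound at a single concentration. Step 3: incubate 48 h. Step 4: record percent growth.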 Values without a mark were called inactive. Active and inactive are the calls of the source. Rule for the calls: active = growth percent below 10; inactive = the rest.
# Assays:
# Test in all cases: NCI-60 one-dose screen, 48 h (100 = growth as untreated, 0 = no growth, -100 = all killed)
# Settings in all cases: 10 µM
# [1] = test system: EKVX NSCLC
# [2] = test system: SN12C renal
# [3] = test system: UO-31 renal
# [4] = test system: TK-10 renal
# [5] = test system: ACHN renal
# [6] = test system: CAKI-1 renal
# [7] = test system: A498 renal
# [8] = test system: MOLT-4 leukemia
# [9] = test system: SR leukemia
# [10] = test system: OVCAR-8 ovarian
# [11] = test system: OVCAR-5 ovarian
# [12] = test system: OVCAR-4 ovarian
# [13] = test system: SK-OV-3 ovarian
# [14] = test system: IGROV1 ovarian
# [15] = test system: OVCAR-3 ovarian
# [16] = test system: HS 578T breast
# [17] = test system: NCI/ADR-RES ovarian
# [18] = test system: T-47D breast
# [19] = test system: RPMI-8226 leukemia
# [20] = test system: CCRF-CEM leukemia
Compound,growth [1],growth [2],growth [3],growth [4],growth [5],growth [6],growth [7],growth [8],growth [9],growth [10],growth [11],growth [12],growth [13],growth [14],growth [15],growth [16],growth [17],growth [18],growth [19],growth [20]
COc1ccc(CN2CCC(N3CCCC3=O)c3cc(Cl)ccc32)cc1 (stereo not given),106%,99.5%,73.6%,108%,101%,114%,111%,83%,84.2%,104%,93.3%,95.3%,105%,104%,120%,99.3%,90.2%,89.5%,,
O=[N+]([O-])c1cccc(-c2ncc(-c3ccc(Cl)cc3Cl)[nH]2)c1,91.5%,80.9%,60.4%,20.1%,-2.82% (active),100%,104%,22.1%,-36.6% (active),83.5%,,70%,115%,26.6%,59.8%,44.9%,97.2%,79%,-8.35% (active),
CC(=O)c1cc(Br)ccc1O,107%,120%,98.7%,111%,105%,111%,106%,101%,,112%,92.3%,105%,126%,136%,118%,108%,107%,114%,105%,103%
O=C1OCC2=C1C(c1cccc(Br)c1)c1cc3c(cc1N2CCO)CCC3 (stereo not given),47.7%,21.2%,33.9%,62.6%,20.9%,20.8%,-11.2% (active),14.1%,28.5%,,22.4%,54.6%,,20.3%,-62.5% (active),6.91% (active),-5.39% (active),71.5%,19%,8.55% (active)
COc1ccc(N=C2C(=Nc3ccc(OC)cc3)N(c3ccc(N(C)C)cc3)C(=S)N2c2ccc(OC)cc2)cc1,90.1%,106%,16.3%,95.1%,81.6%,53.3%,71.1%,10.8%,46.3%,,34.9%,,,107%,106%,19.6%,95.8%,91.1%,-12.4% (active),52%
CCCCCCCCCCCCC1C/C=C\CCCC(=O)O1 (stereo not given),94%,119%,93.1%,113%,104%,113%,128%,37.4%,-18.4% (active),104%,101%,,95.5%,110%,107%,113%,119%,91.2%,89.7%,
Cc1nc2ccc(CN(C)c3ccc(C(=O)N[C@@H](CCC(=O)O)C(=O)O)s3)cc2c(=O)[nH]1,72.9%,47.7%,39.9%,48.6%,34.1%,28.5%,21.5%,26.2%,44.6%,,67.6%,,55.3%,71.8%,57.3%,73.2%,43.8%,55.4%,56.6%,33.1%
O=C1/C(=C\c2cn(C(=O)c3ccc(Cl)cc3)c3ccccc23)c2ccccc2N1C(=O)c1ccc(Cl)cc1,70.7%,80.8%,64.4%,55.3%,63.3%,73.8%,81.1%,61.5%,56.1%,78.7%,,72%,77%,80%,84.3%,80.5%,83.4%,61.7%,57.5%,
CCCCCCCCCCCCCCCCCCOCC(COCCOCC[N+]1(CCCCCC(=O)[O-])CCCC1)Oc1ncccn1 (stereo not given),63.4%,46.6%,98.7%,7.83% (active),69.2%,93.5%,73.7%,32.5%,29.9%,,-0.76% (active),,83.5%,-15.2% (active),62.6%,65.6%,108%,42.3%,2.22% (active),32.3%
CCCC1(CC(=O)O)OCCc2c1[nH]c1ccccc21 (stereo not given),120%,98%,86.4%,113%,111%,91%,106%,87.3%,84%,,88.6%,74%,217%,114%,109%,101%,107%,194%,99.9%,94.1%
Nc1ccc2cc(S(=O)(=O)O)cc(O)c2c1N=Nc1ccc(F)cc1,107%,112%,51.3%,123%,99.7%,108%,129%,99.8%,,107%,99.5%,137%,103%,,117%,111%,99.3%,101%,106%,106%
COc1cc(Cc2cc(-c3ccc(Cl)cc3)n[nH]c2=O)ccc1O,-26% (active),98%,83.9%,157%,109%,132%,104%,-59.9% (active),-35.7% (active),92.6%,,,98.6%,,96.1%,73.2%,126%,91%,47.9%,
c1ccc([C@H]2CN3CCSC3=N2)cc1,98.3%,109%,88.2%,112%,107%,93.6%,85%,98.5%,103%,,87.2%,,107%,,111%,85.7%,103%,99.6%,110%,99.1%
CCc1ccc2c(c1)N(CCO)C1=C(C(=O)OC1)C2c1ccccc1 (stereo not given),104%,105%,88.9%,91.8%,88.6%,101%,73.4%,83%,,,93.9%,104%,94.9%,95.8%,111%,125%,78.7%,95.6%,101%,91.9%
COc1cc(/C=N/NC(=O)c2ccccc2Nc2cccc(C(F)(F)F)c2)cc(OC)c1OC,53.5%,57.4%,41.4%,-18.2% (active),2.47% (active),29.2%,-13.2% (active),28.3%,-4.43% (active),34.3%,62.1%,9.6% (active),16.1%,-17.1% (active),-53.8% (active),12.2%,12.6%,29.6%,236%,
COc1cc(/C=C2\Oc3cc(OCC(=O)c4ccccc4)ccc3C2=O)cc(OC)c1OC,108%,109%,67.6%,151%,89.6%,119%,105%,91%,,109%,,109%,120%,55.1%,110%,107%,97.2%,73.6%,107%,73.2%
CCN(CC)CCSCCCNc1c2ccc(Cl)cc2nc2ccc(OC)cc12,-20.2% (active),-32% (active),-29.1% (active),-4.3% (active),-78.3% (active),-22.8% (active),-77.7% (active),-19.9% (active),-19.8% (active),-29.3% (active),,-34.1% (active),-1.76% (active),-18.7% (active),,6.72% (active),1.58% (active),-32.8% (active),-22.9% (active),-20.4% (active)
